According to PubChem BioAssay AID540321 (Johns Hopkins Ion Channel Center, 2011):
Active and inactive are the calls of the source.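 How the source made its calls: active means Inhibition of the Kir2.1 potassium channel over 30% at some tested dose, plus a fitted dose response curve; inactive means no Kir2.1 inhibition at any dose, or no curve fitted.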

Molecular target: Inward rectifier potassium channel 2 (Mus musculus) (UniProt P35561)
Experiment: Kir2.1 channel inhibition, specificity check, SAR follow-up, selectivity assay for KCNK9 inhibitor project, cell-based, FluxOR thallium flux, CRC round 2 (AID 540321)
Settings: Kir2.1-expressing cells; series mostly up to 30 µM

Sequence of Inward rectifier potassium channel 2 (Mus musculus) (P35561 whole entry, looked up): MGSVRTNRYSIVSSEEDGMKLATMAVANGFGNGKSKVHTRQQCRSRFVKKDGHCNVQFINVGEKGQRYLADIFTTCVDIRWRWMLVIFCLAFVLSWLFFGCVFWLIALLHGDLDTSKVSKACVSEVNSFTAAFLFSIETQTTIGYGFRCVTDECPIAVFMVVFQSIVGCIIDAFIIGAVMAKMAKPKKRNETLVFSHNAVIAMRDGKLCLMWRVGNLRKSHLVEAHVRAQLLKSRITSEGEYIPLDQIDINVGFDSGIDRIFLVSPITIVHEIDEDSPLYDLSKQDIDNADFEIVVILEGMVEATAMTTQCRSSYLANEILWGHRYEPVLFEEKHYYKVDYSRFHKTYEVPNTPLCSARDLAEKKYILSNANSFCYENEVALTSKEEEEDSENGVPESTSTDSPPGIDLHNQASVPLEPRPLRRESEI

outcome, inactive:
CCOc1ccccc1C(=O)Nc1cccc(NC(=O)c2cccc(C)c2)c1
CC(C1CC2CCC1C2)n1c(-c2cccc(Cl)c2)n[nH]c1=S (stereo not given)
Cc1cccc(C(=O)Nc2cccc(NC(=O)c3cccc(C(F)(F)F)c3)c2)c1
O=C(Nc1cccc(NC(=O)C2CCCCC2)c1)c1ccccc1
CCOc1ccccc1NC(=O)c1cccc(NC(=O)c2ccc(OC)cc2)c1
O=C(Nc1cccc(NC(=O)c2cccnc2)c1)c1ccccc1
COc1ccccc1NC(=O)c1cccc(NC(=O)C2CCCCC2)c1
CC(C1CC2CCC1C2)n1c(C2CCOC2)n[nH]c1=S (stereo not given)
COc1ccccc1NC(=O)c1cccc(NC(=O)c2ccccc2)c1
O=C(Nc1ccccc1Cl)c1cccc(NC(=O)C2CCCC2)c1
CCOc1ccccc1NC(=O)c1cccc(NC(=O)C2CCOC2)c1 (stereo not given)
COc1ccccc1C(=O)Nc1cccc(NC(=O)c2ccccc2OC)c1
Cc1cccc(C(=O)Nc2cccc(NC(=O)c3ccccc3Cl)c2)c1
CC(c1ccco1)n1c(-c2ccoc2)n[nH]c1=S (stereo not given)
Cc1cccc(C(=O)Nc2cccc(NC(=O)c3ccco3)c2)c1
CCOc1ccc(NC(=O)c2cccc(NC(=O)C3CCCC3)c2)cc1
CCOc1ccccc1NC(=O)c1cccc(NC(=O)c2ccc(C)cc2)c1
O=C(Nc1cccc(NC(=O)c2cccc(Cl)c2)c1)c1ccccc1
CCOc1cccc(NC(=O)c2cccc(NC(=O)C3CCCC3)c2)c1
CCOc1ccccc1NC(=O)c1cccc(NC(=O)C2CCCCC2)c1
O=C(Nc1cccc(NC(=O)c2ccccc2Cl)c1)c1ccccc1
COc1ccccc1-c1n[nH]c(=S)n1C(C)C1CC2CCC1C2 (stereo not given)
O=C(Nc1cccc(NC(=O)c2ccncc2)c1)c1ccccc1
CCOc1ccccc1NC(=O)c1cccc(NC(=O)c2cccc(Cl)c2)c1
Cc1ccc(C(=O)Nc2cccc(NC(=O)c3ccccc3)c2)cc1
Cc1cccc(C(=O)Nc2cccc(NC(=O)C3CCCCC3)c2)c1
Cc1cccc(-c2n[nH]c(=S)n2C(C)C2CC3CCC2C3)c1 (stereo not given)
CCOc1ccccc1NC(=O)c1cccc(NC(=O)c2cccc(OC)c2)c1
O=C(Nc1cccc(NC(=O)c2ccoc2)c1)c1ccccc1
Cc1cccc(S(=O)(=O)Nc2cccc(NC(=O)c3ccccc3)c2)c1
COc1ccc(C(=O)Nc2cccc(NC(=O)c3cccc(C)c3)c2)cc1
CC(C1CC2CCC1C2)n1c(-c2ccccc2Cl)n[nH]c1=S (stereo not given)
CCOc1ccccc1NC(=O)c1cccc(C(=O)NC2CCCC2)c1
COc1ccccc1C(=O)Nc1cccc(NC(=O)c2ccccc2C)c1
O=C(Nc1cccc(NC(=O)c2ccco2)c1)c1ccccc1
